Records with an inconclusive call do not appear. The source made the active and inactive calls. Calls come from the whole dose curve.
test: qHTS assay for small molecule agonists of the antioxidant response element (ARE) signaling pathway - cell viability counter screen (AID 743203); conditions: ARE-bla HepG2 viability, CellTiter-Glo luminescence, 16 h; series mostly up to 73.3 µM; viability change, negative = cytotoxic: at the top concentration; note: nearly all actives have a fitted effect of over 55% in size
Source text: National Center for Advancing Translational Sciences [NCATS]
NIH Chemical Genomics Center [NCGC]
U.S. Environmental Protection Agency [EPA]
National Institutes of Environmental Health Sciences [NIEHS]
National Toxicology Program [NTP]
U.S. Food and Drug Administration [FDA]
Oxidative stress has been implicated in the pathogenesis of a variety of diseases ranging from cancer to neurodegeneration. The antioxidant response element (ARE) signaling pathway plays an important role in the amelioration of oxidative stress. The CellSensor ARE-bla HepG2 cell line (Invitrogen) can be used for analyzing the Nrf2/antioxidant response signaling pathway. Nrf2 (NF-E2-related factor 2) and Nrf1 are transcription factors that bind to AREs and activate these genes. The CellSensor ARE-bla Hep G2 cell line contains a beta-lactamase reporter gene under control of the Antioxidant Response Element (ARE) stably integrated into HepG2 cells. The activation of the report gene under culture conditions can be detected by fluorescence intensity. This cell line has been used to screen the Tox21 10K compound library to identify agonists that induce oxidative stress. The cytotoxicity of the Tox21 compound library against the ARE-bla cell line was tested in parallel by measuring the cell viability using CellTiter-Glo assay (Promega, Madison, WI) in the same wells.
Tox21 Assay Protocol Summary:
ARE-bla HepG2 cells were dispensed at 2,000 cells/5 ul/well in 1536-well white wall/solid bottom plates using a Multidrop Combi (ThermoFisher Scientific, Waltham, MA) dispenser. After the assay plates were incubated at 37C/5% CO2 for 5 hrs, 23 nL of compounds dissolved in DMSO, positive controls or DMSO only was transferred to the assay plate by a pintool work station (Kalypsys, San Diego, CA). The plates were incubated at 37C/5% CO2 for 16 hrs, followed by addition of 4 ul/well of CellTiter-Glo reagent into the assay plates using a Flying Reagent Dispenser (Aurora Discovery, San Diego, CA). After 30 min incubation at room temperature, the luminescence intensity in the assay plates was measured using a ViewLux (PerkinElmer, Shelton, CT) plate reader.
% is set by controls: 0 for no effect and ±100 for the full control effect; potency is the fitted concentration of half-maximal effect.

SMILES	viability change, negative = cytotoxic	Potency
Cc1cc(O)cc2c1O[C@](C)(CCC[C@H](C)CCC[C@H](C)CCCC(C)C)CC2	8.15% (inactive)	–
COC(=O)NN	2.08% [at 94.8 µM] (inactive)	–
NCCCNCCSP(=O)(O)O	1.31% [at 8.36 µM] (inactive)	–
C=CCOCC(CC)(CO)COCC=C	-4.55% (inactive)	–
ClC(Cl)(Br)Br	2.06% (inactive)	–
N=C(N)c1ccccc1	1.49% (inactive)	–
O=C(O)CNC(=O)c1ccc([N+](=O)[O-])cc1	6.01% (inactive)	–
CC(C(=O)O)c1ccc(CC2CCCC2=O)cc1 (stereo not given)	0.821% (inactive)	–
CC1=CC(C)C(C=O)CC1 (stereo not given)	-2.87% (inactive)	–
OC(CCN1CCCCC1)(c1ccccc1)C1CC2C=CC1C2 (stereo not given)	0.542% (inactive)	–
CC(C)(O)C#CC(C)(C)O	0.636% [at 94.8 µM] (inactive)	–
O=C(O)CN(CCOCCOCCN(CC(=O)O)CC(=O)O)CC(=O)O	1.75% [at 0.756 µM] (inactive)	–
CCOc1ccc(C(=O)OCCN(CC)CC)cc1	8.39% (inactive)	–
CN1C(=O)N(C)C(O)C1O (stereo not given)	-4.55% (inactive)	–
COC(=O)c1ccc(C)cc1C1=NC(C)(C(C)C)C(=O)N1 (stereo not given)	2.03% (inactive)	–
CC1(C)C(O)C(C)(C)C1O (stereo not given)	-17.5% (inactive)	–
c1ccc(CC2=NCCN2)cc1	5.94% (inactive)	–
C=C(C)CS(=O)(=O)O	-14% (inactive)	–
C1CN(CCOCCN2CCOCC2)CCO1	0.0115% (inactive)	–
O=C(O)COc1nn(Cc2ccccc2)c2ccccc12	1.47% (inactive)	–

SMILES	viability change, negative = cytotoxic	Potency
CCC(=O)OC(C)c1ccccc1 (stereo not given)	0.375% (inactive)	–
CCCC(=O)O[C@]1(C(=O)CO)CC[C@H]2[C@@H]3CCC4=CC(=O)CC[C@]4(C)[C@H]3[C@@H](O)C[C@@]21C	-13.9% (inactive)	–
COc1ccc(CCN(C)CCCC(C#N)(c2cc(OC)c(OC)c(OC)c2)C(C)C)cc1OC (stereo not given)	-0.703% (inactive)	–
CC(C)(CC(=O)O)C(=O)O	-8.46% (inactive)	–
CC(=O)OCC(=O)[C@@]1(O)CCC2C3CCC4=CC(=O)CC[C@]4(C)C3[C@@H](O)C[C@@]21C (stereo not given in full)	9.39% (inactive)	–
CCOC(=O)CCC(C)=O	6.32% (inactive)	–
NS(=O)(=O)c1cc2c(cc1Cl)NC(C1CC3C=CC1C3)NS2(=O)=O (stereo not given)	8.76% (inactive)	–
CCN(Cc1ccncc1)C(=O)C(CO)c1ccccc1 (stereo not given)	-7.03% (inactive)	–
CN(C)CCCN1c2ccccc2CCc2ccc(Cl)cc21	–	43.3 µM (active)
CC(=O)OC/C=C(\C)CC/C=C(\C)CCC=C(C)C	-1.44% (inactive)	–
CCc1ccc(O)c(OC)c1	-0.591% (inactive)	–
Cc1cccc(C)c1NC(=O)C(C)N (stereo not given)	-16.3% (inactive)	–
CC(=O)CC(C)C	8% (inactive)	–
OCCCC1CCCCC1	13.1% (inactive)	–
CCN(CC)CCOCCOC(=O)C1(c2ccccc2)CCCC1	0.207% (inactive)	–
CCn1ccnc1CC1COc2ccccc2O1 (stereo not given)	6.15% (inactive)	–
COC(=O)C1=C(C)NC(C)=C(C(=O)OC)C1c1ccccc1[N+](=O)[O-]	–	inactive
C=CCCCCCCCCC=O	-1.88% (inactive)	–
CCn1nc(C(=O)O)c(=O)c2cc3c(cc21)OCO3	11.8% (inactive)	–
CC/C=C\CC/C=C/CO	0.123% (inactive)	–
